# Reference: paper PMC7862700, “An all-to-all approach to the identification of sequence-specific readers for epigenetic DNA modifications on cytosine”
# How the values were obtained:
# Assay in all cases: DAPPL (digital affinity profiling via proximity ligation, sequencing); 10 mM Tris-HCl pH 7.5, 50 mM NaCl, 1 mM DTT, 4% glycerol, room temperature, 30 min; GST-TFs on glutathione beads, 16-mer random dsDNA library, 0.1% formaldehyde crosslink after washing; high values mean tight binding
# FLI1 = target: T1, FLI1 (Homo sapiens, UniProt Q01543 1-452); conditions: protein: recombinant; tags: N-terminal GST; dsDNA, one strand shown
# T1 sequence: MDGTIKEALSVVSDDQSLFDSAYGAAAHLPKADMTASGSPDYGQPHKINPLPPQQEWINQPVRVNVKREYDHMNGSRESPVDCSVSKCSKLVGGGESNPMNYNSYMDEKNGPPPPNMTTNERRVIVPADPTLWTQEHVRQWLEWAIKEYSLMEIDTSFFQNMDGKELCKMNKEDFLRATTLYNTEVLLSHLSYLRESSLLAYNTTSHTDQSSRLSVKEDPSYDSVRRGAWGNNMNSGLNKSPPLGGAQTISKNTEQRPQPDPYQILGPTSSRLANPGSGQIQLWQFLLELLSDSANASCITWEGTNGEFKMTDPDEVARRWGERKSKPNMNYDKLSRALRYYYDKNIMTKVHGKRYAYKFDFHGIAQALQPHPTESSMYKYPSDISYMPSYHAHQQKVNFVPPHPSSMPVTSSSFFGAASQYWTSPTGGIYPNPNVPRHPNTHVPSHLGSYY
# Procedure, shortened: (§1)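 Each value of binding signal is a hexamer's read frequency for a factor divided by the same hexamer's frequency in the tag-only sample. Barcoded, bead-captured GST fusions of human transcription factors made in yeast were pooled with that sample and incubated with 200 nmole of a random double-stranded 16-mer DNA library in Tris/NaCl/DTT/glycerol buffer at room temperature for 30 min. Washing, 0.1% formaldehyde crosslinking, proximity ligation, PCR and Illumina NextSeq500 sequencing followed.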
# ELK1 = target: T2, ELK1 (Homo sapiens, UniProt P19419 1-428); conditions: protein: recombinant; tags: N-terminal GST; dsDNA, one strand shown
# T2 sequence: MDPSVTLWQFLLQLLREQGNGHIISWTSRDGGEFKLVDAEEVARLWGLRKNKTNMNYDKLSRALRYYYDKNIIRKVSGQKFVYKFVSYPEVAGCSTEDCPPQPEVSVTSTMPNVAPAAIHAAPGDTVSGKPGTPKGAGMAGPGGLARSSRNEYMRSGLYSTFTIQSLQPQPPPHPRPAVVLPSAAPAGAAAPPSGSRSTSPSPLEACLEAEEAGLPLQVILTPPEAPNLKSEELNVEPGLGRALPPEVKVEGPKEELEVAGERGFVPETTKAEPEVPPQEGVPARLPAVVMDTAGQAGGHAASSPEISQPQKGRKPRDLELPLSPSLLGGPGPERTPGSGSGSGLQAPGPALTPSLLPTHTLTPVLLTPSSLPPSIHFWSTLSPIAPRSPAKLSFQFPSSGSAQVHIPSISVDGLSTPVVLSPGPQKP
# Procedure, shortened: as §1
# GABPA = target: T3, GABPA (Homo sapiens, UniProt Q06546 1-454); conditions: protein: recombinant; tags: N-terminal GST; dsDNA, one strand shown
# T3 sequence: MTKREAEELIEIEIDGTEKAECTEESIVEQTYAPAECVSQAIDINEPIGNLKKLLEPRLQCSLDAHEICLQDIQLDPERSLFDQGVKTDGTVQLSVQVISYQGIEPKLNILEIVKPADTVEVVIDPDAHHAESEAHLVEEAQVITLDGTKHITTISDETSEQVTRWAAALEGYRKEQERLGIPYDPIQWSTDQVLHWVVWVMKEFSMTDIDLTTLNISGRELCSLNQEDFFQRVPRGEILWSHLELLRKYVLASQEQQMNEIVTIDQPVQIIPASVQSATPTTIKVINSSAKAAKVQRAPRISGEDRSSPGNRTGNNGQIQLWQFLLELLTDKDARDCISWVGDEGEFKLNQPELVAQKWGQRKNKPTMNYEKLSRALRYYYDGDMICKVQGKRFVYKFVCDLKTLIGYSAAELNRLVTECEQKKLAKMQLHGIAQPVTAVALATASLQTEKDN
# Procedure, shortened: as §1
# ERG = target: T4, ERG (Homo sapiens, UniProt P11308 1-479); conditions: protein: recombinant; tags: N-terminal GST; dsDNA, one strand shown
# T4 sequence: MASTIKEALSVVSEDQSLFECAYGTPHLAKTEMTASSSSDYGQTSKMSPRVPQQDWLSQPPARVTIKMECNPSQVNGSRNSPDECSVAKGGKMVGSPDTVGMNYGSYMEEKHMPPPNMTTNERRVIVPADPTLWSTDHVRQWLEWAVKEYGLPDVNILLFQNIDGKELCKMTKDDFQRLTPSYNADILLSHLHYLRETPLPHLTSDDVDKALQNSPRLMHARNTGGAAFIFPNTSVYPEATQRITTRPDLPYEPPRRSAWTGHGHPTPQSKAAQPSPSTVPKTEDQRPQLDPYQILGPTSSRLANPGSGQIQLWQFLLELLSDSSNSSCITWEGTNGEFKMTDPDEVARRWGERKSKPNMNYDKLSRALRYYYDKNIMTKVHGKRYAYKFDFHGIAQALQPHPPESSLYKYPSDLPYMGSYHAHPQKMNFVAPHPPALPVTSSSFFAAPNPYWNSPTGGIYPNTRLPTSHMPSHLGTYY
# Procedure, shortened: as §1
# ELF1 = ELF1 (Homo sapiens, UniProt P32519 1-619); conditions: protein: recombinant; tags: N-terminal GST; dsDNA, one strand shown
# Chain of ELF1 (P32519 whole entry): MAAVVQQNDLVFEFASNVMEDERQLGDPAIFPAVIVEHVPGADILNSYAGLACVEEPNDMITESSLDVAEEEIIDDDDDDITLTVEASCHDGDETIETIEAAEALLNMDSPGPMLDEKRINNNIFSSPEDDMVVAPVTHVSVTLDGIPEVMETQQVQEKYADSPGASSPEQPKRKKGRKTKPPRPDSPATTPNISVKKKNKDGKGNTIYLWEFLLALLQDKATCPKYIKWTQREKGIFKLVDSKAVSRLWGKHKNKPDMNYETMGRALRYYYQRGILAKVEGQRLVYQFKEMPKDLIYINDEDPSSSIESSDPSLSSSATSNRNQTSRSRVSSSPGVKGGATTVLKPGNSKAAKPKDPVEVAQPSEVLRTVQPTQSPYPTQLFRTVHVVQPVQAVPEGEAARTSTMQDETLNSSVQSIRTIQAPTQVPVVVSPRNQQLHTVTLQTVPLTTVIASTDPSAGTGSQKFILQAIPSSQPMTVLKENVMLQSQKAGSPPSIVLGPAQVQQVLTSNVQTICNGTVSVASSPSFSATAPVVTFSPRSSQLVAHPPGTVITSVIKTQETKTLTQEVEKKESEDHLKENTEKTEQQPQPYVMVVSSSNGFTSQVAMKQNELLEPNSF
# Procedure, shortened: as §1
# EHF = target: T5, EHF (Homo sapiens, UniProt Q9NZC4 1-300); conditions: protein: recombinant; tags: N-terminal GST; dsDNA, one strand shown
# T5 sequence: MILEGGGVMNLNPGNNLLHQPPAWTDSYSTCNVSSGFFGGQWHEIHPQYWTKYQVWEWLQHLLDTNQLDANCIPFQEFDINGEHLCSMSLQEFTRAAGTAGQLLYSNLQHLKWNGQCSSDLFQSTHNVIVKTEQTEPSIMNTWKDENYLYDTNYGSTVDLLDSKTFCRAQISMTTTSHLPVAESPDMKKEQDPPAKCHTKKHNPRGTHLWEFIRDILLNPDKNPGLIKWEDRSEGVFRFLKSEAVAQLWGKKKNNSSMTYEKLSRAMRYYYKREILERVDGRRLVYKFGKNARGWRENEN
# Procedure, shortened: as §1
# SPI1 = SPI1 (Homo sapiens, UniProt P17947 1-270); conditions: protein: recombinant; tags: N-terminal GST; dsDNA, one strand shown
# Procedure, shortened: as §1
# SPIB = SPIB (Homo sapiens, UniProt Q01892 1-262); conditions: protein: recombinant; tags: N-terminal GST; dsDNA, one strand shown
# Chain of SPIB (Q01892 whole entry): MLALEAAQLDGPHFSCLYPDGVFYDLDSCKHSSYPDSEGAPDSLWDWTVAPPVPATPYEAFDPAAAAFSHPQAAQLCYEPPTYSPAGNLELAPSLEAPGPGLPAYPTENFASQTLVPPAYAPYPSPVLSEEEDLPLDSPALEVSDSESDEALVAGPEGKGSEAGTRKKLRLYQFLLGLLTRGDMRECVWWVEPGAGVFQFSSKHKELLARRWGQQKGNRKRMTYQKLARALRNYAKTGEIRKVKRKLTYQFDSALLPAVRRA
# Procedure, shortened: as §1
# ELK3 = target: T6, ELK3 (Homo sapiens, UniProt P41970 1-407); conditions: protein: recombinant; tags: N-terminal GST; dsDNA, one strand shown
# T6 sequence: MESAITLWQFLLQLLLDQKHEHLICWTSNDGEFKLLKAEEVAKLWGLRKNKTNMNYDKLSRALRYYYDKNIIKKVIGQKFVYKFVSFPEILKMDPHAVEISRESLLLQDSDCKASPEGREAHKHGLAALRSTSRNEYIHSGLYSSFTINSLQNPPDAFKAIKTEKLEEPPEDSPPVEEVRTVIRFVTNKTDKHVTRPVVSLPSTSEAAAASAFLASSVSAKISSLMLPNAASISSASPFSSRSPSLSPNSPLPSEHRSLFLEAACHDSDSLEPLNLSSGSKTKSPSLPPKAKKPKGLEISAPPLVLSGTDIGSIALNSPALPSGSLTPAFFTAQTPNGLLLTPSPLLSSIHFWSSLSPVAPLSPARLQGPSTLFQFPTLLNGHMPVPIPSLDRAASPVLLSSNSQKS
# Procedure, shortened: as §1
# FEV = target: T7, FEV (Homo sapiens, UniProt Q99581 1-238); conditions: protein: recombinant; tags: N-terminal GST; dsDNA, one strand shown
# T7 sequence: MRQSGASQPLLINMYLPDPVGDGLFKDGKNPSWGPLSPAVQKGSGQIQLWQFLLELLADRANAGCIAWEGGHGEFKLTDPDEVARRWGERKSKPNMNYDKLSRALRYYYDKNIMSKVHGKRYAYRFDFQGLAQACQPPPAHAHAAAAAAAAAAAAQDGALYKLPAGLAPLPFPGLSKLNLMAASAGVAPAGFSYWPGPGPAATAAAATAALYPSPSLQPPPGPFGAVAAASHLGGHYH
# Procedure, shortened: as §1
# ETV5 = ETV5 (Homo sapiens, UniProt P41161 1-510); conditions: protein: recombinant; tags: N-terminal GST; dsDNA, one strand shown
# Chain of ETV5 (P41161 whole entry): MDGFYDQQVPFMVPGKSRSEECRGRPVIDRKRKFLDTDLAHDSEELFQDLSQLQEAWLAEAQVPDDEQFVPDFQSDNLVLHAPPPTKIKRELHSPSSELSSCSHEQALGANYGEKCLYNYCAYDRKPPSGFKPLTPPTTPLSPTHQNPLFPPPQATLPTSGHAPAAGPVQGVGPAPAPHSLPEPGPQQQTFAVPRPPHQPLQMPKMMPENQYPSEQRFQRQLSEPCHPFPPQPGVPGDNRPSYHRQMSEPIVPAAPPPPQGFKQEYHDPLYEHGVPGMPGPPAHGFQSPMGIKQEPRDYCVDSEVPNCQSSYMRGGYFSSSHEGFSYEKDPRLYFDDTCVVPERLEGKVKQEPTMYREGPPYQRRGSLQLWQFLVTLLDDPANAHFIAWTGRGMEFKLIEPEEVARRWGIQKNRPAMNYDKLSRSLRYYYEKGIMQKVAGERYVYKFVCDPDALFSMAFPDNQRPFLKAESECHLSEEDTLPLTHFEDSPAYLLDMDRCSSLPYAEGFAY
# Procedure, shortened: as §1
# HSF1 = HSF1 (Homo sapiens, UniProt Q00613 1-529); conditions: protein: recombinant; tags: N-terminal GST; chain copies: 3; dsDNA, one strand shown
# Chain of HSF1 (Q00613 whole entry): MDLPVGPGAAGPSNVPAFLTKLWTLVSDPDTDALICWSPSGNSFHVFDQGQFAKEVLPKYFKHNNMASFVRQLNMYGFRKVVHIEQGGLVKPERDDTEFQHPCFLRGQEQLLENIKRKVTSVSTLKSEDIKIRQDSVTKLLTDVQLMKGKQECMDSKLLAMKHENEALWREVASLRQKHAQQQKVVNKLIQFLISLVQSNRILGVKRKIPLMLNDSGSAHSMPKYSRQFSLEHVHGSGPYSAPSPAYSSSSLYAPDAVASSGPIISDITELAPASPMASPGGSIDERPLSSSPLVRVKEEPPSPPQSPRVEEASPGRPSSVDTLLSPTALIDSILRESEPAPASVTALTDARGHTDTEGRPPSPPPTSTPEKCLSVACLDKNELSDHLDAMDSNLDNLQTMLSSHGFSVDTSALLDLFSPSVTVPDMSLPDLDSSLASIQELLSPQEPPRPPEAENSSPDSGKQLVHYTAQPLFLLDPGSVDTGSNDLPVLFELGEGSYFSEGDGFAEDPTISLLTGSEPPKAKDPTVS
# Procedure, shortened: as §1
# SPIC = target: T8, SPIC (Homo sapiens, UniProt Q8N5J4 1-248); conditions: protein: recombinant; tags: N-terminal GST; dsDNA, one strand shown
# T8 sequence: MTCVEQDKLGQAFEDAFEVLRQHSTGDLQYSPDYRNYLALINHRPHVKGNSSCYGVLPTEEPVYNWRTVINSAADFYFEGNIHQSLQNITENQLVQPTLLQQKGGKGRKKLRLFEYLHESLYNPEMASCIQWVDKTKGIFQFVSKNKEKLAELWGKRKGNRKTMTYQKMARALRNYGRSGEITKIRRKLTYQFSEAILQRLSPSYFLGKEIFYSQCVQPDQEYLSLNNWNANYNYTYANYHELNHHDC
# Procedure, shortened: as §1
# ELF4 = ELF4 (Homo sapiens, UniProt Q99607 1-663); conditions: protein: recombinant; tags: N-terminal GST; dsDNA, one strand shown
# Chain of ELF4 (Q99607 whole entry): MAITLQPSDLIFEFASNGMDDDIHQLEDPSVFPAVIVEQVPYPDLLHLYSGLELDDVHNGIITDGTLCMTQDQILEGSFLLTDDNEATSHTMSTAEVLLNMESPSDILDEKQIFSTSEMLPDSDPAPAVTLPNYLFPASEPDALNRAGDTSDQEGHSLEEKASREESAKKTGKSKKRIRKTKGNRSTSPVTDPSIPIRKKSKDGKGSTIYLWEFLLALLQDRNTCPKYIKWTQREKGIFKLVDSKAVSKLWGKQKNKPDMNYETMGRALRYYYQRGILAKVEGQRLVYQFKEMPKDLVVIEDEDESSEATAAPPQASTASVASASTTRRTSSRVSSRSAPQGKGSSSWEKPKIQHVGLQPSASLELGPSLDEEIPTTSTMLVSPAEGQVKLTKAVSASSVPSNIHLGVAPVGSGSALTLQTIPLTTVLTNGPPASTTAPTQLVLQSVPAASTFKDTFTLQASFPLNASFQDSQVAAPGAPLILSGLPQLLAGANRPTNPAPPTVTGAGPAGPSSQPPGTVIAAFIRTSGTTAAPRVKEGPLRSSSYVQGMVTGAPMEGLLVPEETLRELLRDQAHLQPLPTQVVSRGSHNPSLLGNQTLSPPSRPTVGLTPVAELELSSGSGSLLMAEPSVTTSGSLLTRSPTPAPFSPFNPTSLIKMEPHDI
# Procedure, shortened: as §1
# ELK4 = target: T9, ELK4 (Homo sapiens, UniProt P28324-2 1-405); conditions: protein: recombinant; tags: N-terminal GST; dsDNA, one strand shown
# T9 sequence: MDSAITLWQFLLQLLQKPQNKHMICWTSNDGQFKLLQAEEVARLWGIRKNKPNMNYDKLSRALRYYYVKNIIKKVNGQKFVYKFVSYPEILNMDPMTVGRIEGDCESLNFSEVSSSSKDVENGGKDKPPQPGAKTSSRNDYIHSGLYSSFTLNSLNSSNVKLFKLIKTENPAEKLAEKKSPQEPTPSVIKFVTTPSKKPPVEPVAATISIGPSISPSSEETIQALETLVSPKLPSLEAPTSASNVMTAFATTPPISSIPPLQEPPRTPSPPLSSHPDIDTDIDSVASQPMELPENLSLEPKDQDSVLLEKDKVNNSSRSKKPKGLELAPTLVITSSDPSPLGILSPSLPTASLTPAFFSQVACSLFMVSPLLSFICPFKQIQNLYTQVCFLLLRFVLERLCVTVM
# Procedure, shortened: as §1
# ETV2 = target: T10, ETV2 (Homo sapiens, UniProt O00321 1-342); conditions: protein: recombinant; tags: N-terminal GST; dsDNA, one strand shown
# T10 sequence: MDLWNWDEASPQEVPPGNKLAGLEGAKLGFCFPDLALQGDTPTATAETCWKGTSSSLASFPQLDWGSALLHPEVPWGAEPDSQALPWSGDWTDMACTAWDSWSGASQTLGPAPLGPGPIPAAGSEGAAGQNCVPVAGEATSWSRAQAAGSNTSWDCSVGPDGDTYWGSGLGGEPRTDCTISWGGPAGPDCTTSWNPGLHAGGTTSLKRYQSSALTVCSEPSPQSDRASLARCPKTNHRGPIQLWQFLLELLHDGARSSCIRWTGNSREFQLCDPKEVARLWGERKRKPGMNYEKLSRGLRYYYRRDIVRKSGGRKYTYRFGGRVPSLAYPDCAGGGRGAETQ
# Procedure, shortened: as §1
# ELF3 = target: T11, ELF3 (Homo sapiens, UniProt P78545 1-371); conditions: protein: recombinant; tags: N-terminal GST; dsDNA, one strand shown
# T11 sequence: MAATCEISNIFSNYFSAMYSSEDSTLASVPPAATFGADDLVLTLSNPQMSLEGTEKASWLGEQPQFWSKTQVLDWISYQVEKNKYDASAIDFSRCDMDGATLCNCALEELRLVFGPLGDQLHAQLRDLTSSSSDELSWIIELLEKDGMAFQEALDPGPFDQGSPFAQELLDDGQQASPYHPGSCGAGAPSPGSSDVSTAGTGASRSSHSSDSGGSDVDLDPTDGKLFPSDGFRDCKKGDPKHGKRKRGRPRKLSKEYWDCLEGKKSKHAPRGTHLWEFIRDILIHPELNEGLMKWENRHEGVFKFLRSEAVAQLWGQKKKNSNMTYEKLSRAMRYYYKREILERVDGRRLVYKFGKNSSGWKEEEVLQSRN
# Procedure, shortened: as §1
# CRX = CRX (Homo sapiens, UniProt O43186 1-299); conditions: protein: recombinant; tags: N-terminal GST; dsDNA, one strand shown
# Chain of CRX (O43186 whole entry): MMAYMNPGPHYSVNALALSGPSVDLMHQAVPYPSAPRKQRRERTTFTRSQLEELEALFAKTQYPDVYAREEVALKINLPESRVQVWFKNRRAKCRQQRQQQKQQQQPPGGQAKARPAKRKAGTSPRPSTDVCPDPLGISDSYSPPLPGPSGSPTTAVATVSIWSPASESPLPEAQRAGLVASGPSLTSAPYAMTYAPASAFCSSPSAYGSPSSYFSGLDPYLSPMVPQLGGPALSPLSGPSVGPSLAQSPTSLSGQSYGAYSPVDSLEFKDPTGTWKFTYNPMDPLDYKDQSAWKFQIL
# Procedure, shortened: as §1
# ETV1 = ETV1 (Homo sapiens, UniProt P50549 1-477); conditions: protein: recombinant; tags: N-terminal GST; dsDNA, one strand shown
# Chain of ETV1 (P50549 whole entry): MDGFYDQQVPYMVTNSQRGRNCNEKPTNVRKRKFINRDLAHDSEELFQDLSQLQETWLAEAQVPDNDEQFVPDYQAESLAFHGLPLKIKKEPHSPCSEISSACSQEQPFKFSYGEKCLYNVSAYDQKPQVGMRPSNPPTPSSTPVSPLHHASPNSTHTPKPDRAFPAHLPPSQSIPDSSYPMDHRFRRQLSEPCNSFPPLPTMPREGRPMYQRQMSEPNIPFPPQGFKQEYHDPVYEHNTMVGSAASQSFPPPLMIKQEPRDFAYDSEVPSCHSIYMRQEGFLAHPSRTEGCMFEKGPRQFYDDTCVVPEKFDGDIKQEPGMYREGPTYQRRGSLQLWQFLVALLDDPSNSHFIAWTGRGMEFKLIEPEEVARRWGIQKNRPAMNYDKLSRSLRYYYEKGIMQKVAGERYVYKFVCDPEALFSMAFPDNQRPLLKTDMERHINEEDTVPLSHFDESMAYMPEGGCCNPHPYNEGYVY
# Procedure, shortened: as §1
sequence,measurement,setting,value
ATTGGT,binding signal,FLI1,"1.31 fold enrichment (6-mer frequency, TF over GST control)"
same,binding signal,ELK1,"1.34 fold enrichment (6-mer frequency, TF over GST control)"
same,binding signal,GABPA,"1.14 fold enrichment (6-mer frequency, TF over GST control)"
same,binding signal,ERG,"1.19 fold enrichment (6-mer frequency, TF over GST control)"
same,binding signal,ELF1,"1.22 fold enrichment (6-mer frequency, TF over GST control)"
same,binding signal,EHF,"1.28 fold enrichment (6-mer frequency, TF over GST control)"
same,binding signal,SPI1,"1.25 fold enrichment (6-mer frequency, TF over GST control)"
same,binding signal,SPIB,"1.33 fold enrichment (6-mer frequency, TF over GST control)"
same,binding signal,ELK3,"1.33 fold enrichment (6-mer frequency, TF over GST control)"
same,binding signal,FEV,"1.21 fold enrichment (6-mer frequency, TF over GST control)"
same,binding signal,ETV5,"1.29 fold enrichment (6-mer frequency, TF over GST control)"
same,binding signal,HSF1,"1.12 fold enrichment (6-mer frequency, TF over GST control)"
same,binding signal,SPIC,"1.24 fold enrichment (6-mer frequency, TF over GST control)"
same,binding signal,ELF4,"1.27 fold enrichment (6-mer frequency, TF over GST control)"
same,binding signal,ELK4,"1.19 fold enrichment (6-mer frequency, TF over GST control)"
same,binding signal,ETV2,"1.01 fold enrichment (6-mer frequency, TF over GST control)"
same,binding signal,ELF3,"1.14 fold enrichment (6-mer frequency, TF over GST control)"
same,binding signal,CRX,"1.2 fold enrichment (6-mer frequency, TF over GST control)"
same,binding signal,ETV1,"1.29 fold enrichment (6-mer frequency, TF over GST control)"
